Experimental data from the supplement of paper PMC4466140.

molecular target: AgAbp1; experiment: SPOT peptide array binding signal intensity (averaged, normalized) (arbitrary units (background-subtracted, floor 0; scale differs between SH3 domains)); higher = stronger binding of the SH3 domain to the peptide
Outline: (§1)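 Detection of bound protein relied on anti-GST antibody, an HRP anti-mouse secondary and luminol, with imaging and quantification in Genespotter. The bound protein was GST-fused SH3 domains from four yeast species, incubated at 10 μg/ml overnight at 4°C in TBS-based blocking buffer on cellulose membranes carrying synthetic 15-mer peptides with cysteines replaced by serines. Binding signal is normalized, background-subtracted spot intensity averaged over replicates, in arbitrary units that differ between domains.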

Row | Binder | SPOT peptide array binding signal intensity
1 | PHNPSPFFPPPDFND | ≤ 0

molecular target: AgBbc1; experiment: as above
Outline: as §1

Row | Binder | SPOT peptide array binding signal intensity
2 | PHNPSPFFPPPDFND | 3

molecular target: AgBem1-D1; experiment: as above
Outline: as §1

Row | Binder | SPOT peptide array binding signal intensity
3 | PHNPSPFFPPPDFND | 16.5

molecular target: AgBzz1-D1; experiment: as above
Outline: as §1

Row | Binder | SPOT peptide array binding signal intensity
4 | PHNPSPFFPPPDFND | 5

molecular target: AgBzz1-D2; experiment: as above
Outline: as §1

Row | Binder | SPOT peptide array binding signal intensity
5 | PHNPSPFFPPPDFND | 22

molecular target: AgCyk3; experiment: as above
Outline: as §1

Row | Binder | SPOT peptide array binding signal intensity
6 | PHNPSPFFPPPDFND | ≤ 0

molecular target: AgFus1; experiment: as above
Outline: as §1

Row | Binder | SPOT peptide array binding signal intensity
7 | PHNPSPFFPPPDFND | ≤ 0

molecular target: AgHof1; experiment: as above
Outline: as §1

Row | Binder | SPOT peptide array binding signal intensity
8 | PHNPSPFFPPPDFND | ≤ 0

molecular target: AgHse1; experiment: as above
Outline: as §1

Row | Binder | SPOT peptide array binding signal intensity
9 | PHNPSPFFPPPDFND | 71

molecular target: AgLsb1; experiment: as above
Outline: as §1

Row | Binder | SPOT peptide array binding signal intensity
10 | PHNPSPFFPPPDFND | 3

molecular target: AgLsb4; experiment: as above
Outline: as §1

Row | Binder | SPOT peptide array binding signal intensity
11 | PHNPSPFFPPPDFND | ≤ 0

molecular target: AgMyo5; experiment: as above
Outline: as §1

Row | Binder | SPOT peptide array binding signal intensity
12 | PHNPSPFFPPPDFND | 610

molecular target: AgNbp2; experiment: as above
Outline: as §1

Row | Binder | SPOT peptide array binding signal intensity
13 | PHNPSPFFPPPDFND | 42

molecular target: AgRvs167; experiment: as above
Outline: as §1

Row | Binder | SPOT peptide array binding signal intensity
14 | PHNPSPFFPPPDFND | 0.667

molecular target: AgSho1; experiment: as above
Outline: as §1

Row | Binder | SPOT peptide array binding signal intensity
15 | PHNPSPFFPPPDFND | ≤ 0

molecular target: AgSla1-D1-D2; experiment: as above
Outline: as §1

Row | Binder | SPOT peptide array binding signal intensity
16 | PHNPSPFFPPPDFND | ≤ 0

molecular target: AgSla1-D3; experiment: as above
Outline: as §1

Row | Binder | SPOT peptide array binding signal intensity
17 | PHNPSPFFPPPDFND | ≤ 0

molecular target: CaAbp1-D1; experiment: as above
Outline: as §1

Row | Binder | SPOT peptide array binding signal intensity
18 | PHNPSPFFPPPDFND | 2

molecular target: CaAbp1-D2; experiment: as above
Outline: as §1

Row | Binder | SPOT peptide array binding signal intensity
19 | PHNPSPFFPPPDFND | 28

molecular target: CaBbc1; experiment: as above
Outline: as §1

Row | Binder | SPOT peptide array binding signal intensity
20 | PHNPSPFFPPPDFND | 14

molecular target: CaBem1-D1; experiment: as above
Outline: as §1

Row | Binder | SPOT peptide array binding signal intensity
21 | PHNPSPFFPPPDFND | ≤ 0

molecular target: CaBzz1-D1; experiment: as above
Outline: as §1

Row | Binder | SPOT peptide array binding signal intensity
22 | PHNPSPFFPPPDFND | 1.5

molecular target: CaBzz1-D2; experiment: as above
Outline: as §1

Row | Binder | SPOT peptide array binding signal intensity
23 | PHNPSPFFPPPDFND | 1.53e-05

molecular target: CaCyk3; experiment: as above
Outline: as §1

Row | Binder | SPOT peptide array binding signal intensity
24 | PHNPSPFFPPPDFND | 1

molecular target: CaFus1; experiment: as above
Outline: as §1

Row | Binder | SPOT peptide array binding signal intensity
25 | PHNPSPFFPPPDFND | 32.5

molecular target: CaHof1; experiment: as above
Outline: as §1

Row | Binder | SPOT peptide array binding signal intensity
26 | PHNPSPFFPPPDFND | ≤ 0

molecular target: CaHse1; experiment: as above
Outline: as §1

Row | Binder | SPOT peptide array binding signal intensity
27 | PHNPSPFFPPPDFND | 2

molecular target: CaLsb1; experiment: as above
Outline: as §1

Row | Binder | SPOT peptide array binding signal intensity
28 | PHNPSPFFPPPDFND | ≤ 0

molecular target: CaLsb4; experiment: as above
Outline: as §1

Row | Binder | SPOT peptide array binding signal intensity
29 | PHNPSPFFPPPDFND | 28

molecular target: CaMyo5; experiment: as above
Outline: as §1

Row | Binder | SPOT peptide array binding signal intensity
30 | PHNPSPFFPPPDFND | 112

molecular target: CaNbp2; experiment: as above
Outline: as §1

Row | Binder | SPOT peptide array binding signal intensity
31 | PHNPSPFFPPPDFND | 40.5

molecular target: CaRvs167; experiment: as above
Outline: as §1

Row | Binder | SPOT peptide array binding signal intensity
32 | PHNPSPFFPPPDFND | 0.333

molecular target: CaRvs167-3; experiment: as above
Outline: as §1

Row | Binder | SPOT peptide array binding signal intensity
33 | PHNPSPFFPPPDFND | ≤ 0

molecular target: CaSho1; experiment: as above
Outline: as §1

Row | Binder | SPOT peptide array binding signal intensity
34 | PHNPSPFFPPPDFND | 7.5

molecular target: CaSla1-D1-D2; experiment: as above
Outline: as §1

Row | Binder | SPOT peptide array binding signal intensity
35 | PHNPSPFFPPPDFND | ≤ 0

molecular target: CaSla1-D3; experiment: as above
Outline: as §1

Row | Binder | SPOT peptide array binding signal intensity
36 | PHNPSPFFPPPDFND | ≤ 0

molecular target: ScAbp1; experiment: as above
Outline: as §1

Row | Binder | SPOT peptide array binding signal intensity
37 | PHNPSPFFPPPDFND | ≤ 0

molecular target: ScBbc1; experiment: as above
Outline: as §1

Row | Binder | SPOT peptide array binding signal intensity
38 | PHNPSPFFPPPDFND | 0.5

molecular target: ScBem1-D1; experiment: as above
Outline: as §1

Row | Binder | SPOT peptide array binding signal intensity
39 | PHNPSPFFPPPDFND | ≤ 0

molecular target: ScBzz1-D1; experiment: as above
Outline: as §1

Row | Binder | SPOT peptide array binding signal intensity
40 | PHNPSPFFPPPDFND | ≤ 0

molecular target: ScBzz1-D2; experiment: as above
Outline: as §1

Row | Binder | SPOT peptide array binding signal intensity
41 | PHNPSPFFPPPDFND | 10.5

molecular target: ScCyk3; experiment: as above
Outline: as §1

Row | Binder | SPOT peptide array binding signal intensity
42 | PHNPSPFFPPPDFND | ≤ 0

molecular target: ScFus1; experiment: as above
Outline: as §1

Row | Binder | SPOT peptide array binding signal intensity
43 | PHNPSPFFPPPDFND | ≤ 0

molecular target: ScHof1; experiment: as above
Outline: as §1

Row | Binder | SPOT peptide array binding signal intensity
44 | PHNPSPFFPPPDFND | 0.25

molecular target: ScHse1; experiment: as above
Outline: as §1

Row | Binder | SPOT peptide array binding signal intensity
45 | PHNPSPFFPPPDFND | 5

molecular target: ScLsb1; experiment: as above
Outline: as §1

Row | Binder | SPOT peptide array binding signal intensity
46 | PHNPSPFFPPPDFND | ≤ 0

molecular target: ScLsb2; experiment: as above
Outline: as §1

Row | Binder | SPOT peptide array binding signal intensity
47 | PHNPSPFFPPPDFND | ≤ 0

molecular target: ScLsb3; experiment: as above
Outline: as §1

Row | Binder | SPOT peptide array binding signal intensity
48 | PHNPSPFFPPPDFND | ≤ 0

molecular target: ScLsb4; experiment: as above
Outline: as §1

Row | Binder | SPOT peptide array binding signal intensity
49 | PHNPSPFFPPPDFND | 1

molecular target: ScMyo3; experiment: as above
Outline: as §1

Row | Binder | SPOT peptide array binding signal intensity
50 | PHNPSPFFPPPDFND | 920

molecular target: ScMyo5; experiment: as above
Outline: as §1

Row | Binder | SPOT peptide array binding signal intensity
51 | PHNPSPFFPPPDFND | 613

molecular target: ScNbp2; experiment: as above
Outline: as §1

Row | Binder | SPOT peptide array binding signal intensity
52 | PHNPSPFFPPPDFND | 5

molecular target: ScPex13; experiment: as above
Outline: as §1

Row | Binder | SPOT peptide array binding signal intensity
53 | PHNPSPFFPPPDFND | 512

molecular target: ScRvs167; experiment: as above
Outline: as §1

Row | Binder | SPOT peptide array binding signal intensity
54 | PHNPSPFFPPPDFND | ≤ 0

molecular target: ScSho1; experiment: as above
Outline: as §1

Row | Binder | SPOT peptide array binding signal intensity
55 | PHNPSPFFPPPDFND | ≤ 0

molecular target: ScSla1-D1-D2; experiment: as above
Outline: as §1

Row | Binder | SPOT peptide array binding signal intensity
56 | PHNPSPFFPPPDFND | ≤ 0

molecular target: ScSla1-D3; experiment: as above
Outline: as §1

Row | Binder | SPOT peptide array binding signal intensity
57 | PHNPSPFFPPPDFND | 3

molecular target: SpAbp1-D1; experiment: as above
Outline: as §1

Row | Binder | SPOT peptide array binding signal intensity
58 | PHNPSPFFPPPDFND | 5

molecular target: SpBbc1; experiment: as above
Outline: as §1

Row | Binder | SPOT peptide array binding signal intensity
59 | PHNPSPFFPPPDFND | ≤ 0

molecular target: SpBzz1-D1; experiment: as above
Outline: as §1

Row | Binder | SPOT peptide array binding signal intensity
60 | PHNPSPFFPPPDFND | 30

molecular target: SpBzz1-D2; experiment: as above
Outline: as §1

Row | Binder | SPOT peptide array binding signal intensity
61 | PHNPSPFFPPPDFND | 1

molecular target: SpCyk3; experiment: as above
Outline: as §1

Row | Binder | SPOT peptide array binding signal intensity
62 | PHNPSPFFPPPDFND | ≤ 0

molecular target: SpHof1; experiment: as above
Outline: as §1

Row | Binder | SPOT peptide array binding signal intensity
63 | PHNPSPFFPPPDFND | ≤ 0

molecular target: SpHof1-2; experiment: as above
Outline: as §1

Row | Binder | SPOT peptide array binding signal intensity
64 | PHNPSPFFPPPDFND | ≤ 0

molecular target: SpHof1-3; experiment: as above
Outline: as §1

Row | Binder | SPOT peptide array binding signal intensity
65 | PHNPSPFFPPPDFND | ≤ 0

molecular target: SpHse1; experiment: as above
Outline: as §1

Row | Binder | SPOT peptide array binding signal intensity
66 | PHNPSPFFPPPDFND | 69.8

molecular target: SpLsb1; experiment: as above
Outline: as §1

Row | Binder | SPOT peptide array binding signal intensity
67 | PHNPSPFFPPPDFND | 18

molecular target: SpLsb4; experiment: as above
Outline: as §1

Row | Binder | SPOT peptide array binding signal intensity
68 | PHNPSPFFPPPDFND | ≤ 0

molecular target: SpMyo1; experiment: as above
Outline: as §1

Row | Binder | SPOT peptide array binding signal intensity
69 | PHNPSPFFPPPDFND | 118

molecular target: SpNbp2; experiment: as above
Outline: as §1

Row | Binder | SPOT peptide array binding signal intensity
70 | PHNPSPFFPPPDFND | 3

molecular target: SpPex13; experiment: as above
Outline: as §1

Row | Binder | SPOT peptide array binding signal intensity
71 | PHNPSPFFPPPDFND | ≤ 0

molecular target: SpRvs167; experiment: as above
Outline: as §1

Row | Binder | SPOT peptide array binding signal intensity
72 | PHNPSPFFPPPDFND | 3.33

molecular target: SpSla1-D1-D2; experiment: as above
Outline: as §1

Row | Binder | SPOT peptide array binding signal intensity
73 | PHNPSPFFPPPDFND | ≤ 0

molecular target: SpSla1-D3; experiment: as above
Outline: as §1

Row | Binder | SPOT peptide array binding signal intensity
74 | PHNPSPFFPPPDFND | ≤ 0
